High-throughput results (PubChem BioAssay)
Cdc42 wt GTP – changes GTP binding to wildtype human Cdc42; GST-Cdc42 beads, Bodipy-GTP binding, flow cytometry; actives lie on both sides; percent activity (GTP binding), % at 10 µM; actives 0.2% (n = 190,000); AID 761;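 active means percent activity GTP binding at least 20 points away from the 100% baseline, either down as inhibitor or up as activator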;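 further: median bead fluorescence of bound Bodipy-FL-GTP at 100 nM; 0% = excess unlabeled GTP control and 100% = no compound control; below 100% means less GTP binding so inhibitor and above means activator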
Target sequence (P60953 whole entry, looked up): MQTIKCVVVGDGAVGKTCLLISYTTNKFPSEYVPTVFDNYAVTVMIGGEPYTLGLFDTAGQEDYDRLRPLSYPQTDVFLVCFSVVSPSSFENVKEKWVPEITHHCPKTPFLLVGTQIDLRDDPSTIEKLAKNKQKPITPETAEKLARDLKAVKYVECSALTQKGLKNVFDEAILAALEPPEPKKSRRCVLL
Rab2 wt GTP – changes GTP binding to wildtype dog Rab2A, up or down | GST-Rab2 wt beads, Bodipy-GTP binding, flow cytometry | GTP binding activity, % at 10 µM | actives 0.19% (n = 190,000) | AID 760;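 active means GTP binding activity at least 20 points away from 100%, either lowered or raised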;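 further: 0% = beads with excess unlabeled GTP and 100% = no-compound control corrected for plate trend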
Rac1 act GTP bind – modulators of GTP binding to human Rac1 activated mutant | P63000 | GST-Rac1 activated beads, fluorescent GTP binding, flow cytometry; actives lie on both sides; 100% means binding = to untreated wells | percent activity (GTP binding), % at 10 µM | actives 0.11% (n = 190,000) | AID 764;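 active means GTP binding at least 20 percentage points away from the 100% baseline, in either direction, so actives lie on both sides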
Rac1 wt GTP bind – modulators of human Rac1 wildtype GTP binding | P63000 | GST-Rac1 beads, fluorescent GTP binding, flow cytometry; actives lie on both sides; 0 = cold GTP competed, 100 = untreated | GTP binding activity (% of control), % at 10 µM | actives 0.27% (n = 190,000);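 active means GTP binding activity at least 20 points away from the 100% control level, either lower or higher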
Rab7 wt GTP bind – modulators of GTP binding to dog Rab7 wildtype GTPase; GST-Rab7 beads, fluorescent GTP binding, flow cytometry; actives lie on both sides; untreated = 100%, excess cold GTP = 0%; GTP binding activity (percent of control), % at 10 µM; actives 0.055% (n = 190,000);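 active means fluorescent GTP binding to Rab7 beads changed by at least 20 points from the 100% baseline, either direction, mostly lower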;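 further: median green fluorescence of bound Bodipy-FL-GTP per Rab7 bead population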
HRas wt GTP – modulators of GTP binding to human HRas wildtype; P01112; GST-Ras wt beads, Bodipy-FL-GTP binding, flow cytometry; actives lie on both sides; GTP binding activity, % at 10 µM; actives 0.14% (n = 190,000); AID 759;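 active means GTP binding activity at least 20% away from the 100% baseline, either lowered as inhibitor or raised as activator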;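 further: 0% = unlabeled GTP competition control and 100% = no-compound control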
Target sequence (P01112 whole entry, looked up): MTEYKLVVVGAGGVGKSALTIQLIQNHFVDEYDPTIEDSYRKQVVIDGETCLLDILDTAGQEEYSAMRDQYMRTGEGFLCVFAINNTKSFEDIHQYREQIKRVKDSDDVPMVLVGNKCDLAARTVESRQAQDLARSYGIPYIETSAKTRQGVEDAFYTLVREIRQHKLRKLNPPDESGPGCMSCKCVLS
An asterisk follows results filed as active; [ ] = dose if it differs, or a comment. The list is not random: actives were taken first. Their share in the collection is about 0.37%.

For COc1ccc(-c2csc(NC(=O)Cc3cccc4ccccc34)c2C(=O)O)cc1 the results were Cdc42 wt GTP 76.0*, Rab2 wt GTP 75.0*, Rac1 act GTP bind 82.0, Rac1 wt GTP bind 70.0*, Rab7 wt GTP bind 81.0 and HRas wt GTP 78.0*.
For Cc1c(C(O)CN2CCN(Cc3ccc4c(c3)OCO4)CC2)c2ccccc2n1C (stereo unspecified) the results were Cdc42 wt GTP 100.0, Rab2 wt GTP 99.0, Rac1 act GTP bind 99.0, Rac1 wt GTP bind 103.0, Rab7 wt GTP bind 99.0 and HRas wt GTP 100.0.
Screening CCCOC(=O)c1c(NC(=O)CCC(=O)O)sc2c1CCCCC2 returned Cdc42 wt GTP 81.0, Rab2 wt GTP 76.0*, Rac1 act GTP bind 80.0, Rac1 wt GTP bind 92.0, Rab7 wt GTP bind 91.0 and HRas wt GTP 83.0.
For O=C(c1ccco1)N1CCN(S(=O)(=O)c2ccccc2[N+](=O)[O-])CC1 the results were Cdc42 wt GTP 96.0, Rab2 wt GTP 98.0, Rac1 act GTP bind 99.0, Rac1 wt GTP bind 98.0, Rab7 wt GTP bind 93.0 and HRas wt GTP 100.0.
CCOc1ccc(C(CC(=O)O)NC(=O)c2sc3ccccc3c2Cl)cc1 (stereo unspecified) was read as Cdc42 wt GTP 94.0, Rab2 wt GTP 94.0, Rac1 act GTP bind 94.0, Rac1 wt GTP bind 95.0, Rab7 wt GTP bind 97.0 and HRas wt GTP 96.0.
Screening Cc1ccc2nc(Cl)c(CNCc3ccccc3)cc2c1 returned Cdc42 wt GTP 95.0, Rab2 wt GTP 98.0, Rac1 act GTP bind 97.0, Rac1 wt GTP bind 97.0, Rab7 wt GTP bind 103.0 and HRas wt GTP 98.0.
COc1ccccc1NC(=O)CN(c1ccc(C)cc1)S(=O)(=O)c1c(C)n[nH]c1C was read as Cdc42 wt GTP 98.0, Rab2 wt GTP 98.0, Rac1 act GTP bind 99.0, Rac1 wt GTP bind 103.0, Rab7 wt GTP bind 94.0 and HRas wt GTP 99.0.
Cc1ccc2c(c1)c1nnc(SCC(=O)N3CCCc4ccccc43)nc1n2CC(=O)O was read as Cdc42 wt GTP 64.0*, Rab2 wt GTP 66.0*, Rac1 act GTP bind 82.0, Rac1 wt GTP bind 66.0*, Rab7 wt GTP bind 84.0 and HRas wt GTP 67.0*.
O=c1[nH]c2ccccc2c2nc3ccccn3c12 was read as Cdc42 wt GTP 95.0, Rab2 wt GTP 92.0, Rac1 act GTP bind 95.0, Rac1 wt GTP bind 99.0, Rab7 wt GTP bind 94.0 and HRas wt GTP 93.0.
Screening Cc1ccc(-c2ccc(/C=C3\SC(N4CCOCC4)=NC3=O)o2)cc1 returned Cdc42 wt GTP 87.0, Rab2 wt GTP 88.0, Rac1 act GTP bind 90.0, Rac1 wt GTP bind 76.0*, Rab7 wt GTP bind 90.0 and HRas wt GTP 85.0.
O=C(Nc1cccc(-c2ccc3nncn3n2)c1)c1ccco1 was read as Cdc42 wt GTP 86.0, Rab2 wt GTP 87.0, Rac1 act GTP bind 89.0, Rac1 wt GTP bind 77.0*, Rab7 wt GTP bind 91.0 and HRas wt GTP 85.0.
Screening CCOC(=O)Oc1ccc2oc(C)c(C(=O)OCCOC)c2c1 returned Cdc42 wt GTP 98.0, Rab2 wt GTP 99.0, Rac1 act GTP bind 97.0, Rac1 wt GTP bind 100.0, Rab7 wt GTP bind 99.0 and HRas wt GTP 99.0.
`CCSc1nc2nc(C)cc(C)n2n1` gave Cdc42 wt GTP 97.0, Rab2 wt GTP 99.0, Rac1 act GTP bind 98.0, Rac1 wt GTP bind 100.0, Rab7 wt GTP bind 98.0 and HRas wt GTP 99.0.
`O=C(CSc1nnnn1-c1cccc2c1CCCC2)N1CCCCC1` gave Cdc42 wt GTP 91.0, Rab2 wt GTP 89.0, Rac1 act GTP bind 88.0, Rac1 wt GTP bind 94.0, Rab7 wt GTP bind 91.0 and HRas wt GTP 88.0.
`O=[N+]([O-])c1ccc(NCCCNS(=O)(=O)c2ccccc2)cc1` gave Cdc42 wt GTP 95.0, Rab2 wt GTP 96.0, Rac1 act GTP bind 95.0, Rac1 wt GTP bind 102.0, Rab7 wt GTP bind 94.0 and HRas wt GTP 97.0.
For Oc1ccc(NC(=S)N=Nc2c(O)[nH]c3ccc(Br)cc23)cc1 the results were Cdc42 wt GTP 79.0*, Rab2 wt GTP 79.0*, Rac1 act GTP bind 90.0, Rac1 wt GTP bind 79.0*, Rab7 wt GTP bind 92.0 and HRas wt GTP 80.0.
Screening OC(CN1CCN(Cc2ccc3c(c2)OCO3)CC1)c1c[nH]c2ccccc12 (stereo unspecified) returned Cdc42 wt GTP 116.0, Rab2 wt GTP 107.0, Rac1 act GTP bind 105.0, Rac1 wt GTP bind 122.0*[activator], Rab7 wt GTP bind 94.0 and HRas wt GTP 107.0.
Screening Cc1ccc(NC(=S)N=Nc2c(O)[nH]c3ccccc23)cc1 returned Cdc42 wt GTP 86.0, Rab2 wt GTP 84.0, Rac1 act GTP bind 89.0, Rac1 wt GTP bind 84.0, Rab7 wt GTP bind 87.0 and HRas wt GTP 87.0.
CN1CCS/C1=C/C=C1/SC(=S)N(Cc2ccccc2)C1=O was read as Cdc42 wt GTP 95.0, Rab2 wt GTP 99.0, Rac1 act GTP bind 98.0, Rac1 wt GTP bind 97.0, Rab7 wt GTP bind 100.0 and HRas wt GTP 97.0.
`COc1cccc(NC(=O)c2ccc(C(=O)c3ccccc3)o2)c1` gave Cdc42 wt GTP 93.0, Rab2 wt GTP 94.0, Rac1 act GTP bind 94.0, Rac1 wt GTP bind 97.0, Rab7 wt GTP bind 95.0 and HRas wt GTP 96.0.
Cc1cc(Cl)ccc1OC(C)C(=O)NCCCn1ccnc1 (stereo unspecified) was read as Cdc42 wt GTP 99.0, Rab2 wt GTP 98.0, Rac1 act GTP bind 96.0, Rac1 wt GTP bind 102.0, Rab7 wt GTP bind 103.0 and HRas wt GTP 99.0.
CC1=C(C#N)c2nc(N)c(C#N)c(C)c2/C1=C\c1ccc(-c2ccccc2C(=O)O)o1 was read as Cdc42 wt GTP 78.0*, Rab2 wt GTP 76.0*, Rac1 act GTP bind 81.0, Rac1 wt GTP bind 75.0*, Rab7 wt GTP bind 88.0 and HRas wt GTP 81.0.
`O=C(/C=C/c1ccccc1)NC(NC(=S)Nc1ccc(C(=O)O)cc1)C(Cl)(Cl)Cl` (stereo unspecified) gave Cdc42 wt GTP 96.0, Rab2 wt GTP 79.0*, Rac1 act GTP bind 91.0, Rac1 wt GTP bind 88.0, Rab7 wt GTP bind 88.0 and HRas wt GTP 87.0.
Screening Cc1cc(NC(=O)CSc2nc(-c3ccccc3)c(C#N)c(=O)[nH]2)no1 returned Cdc42 wt GTP 75.0*, Rab2 wt GTP 78.0*, Rac1 act GTP bind 76.0*, Rac1 wt GTP bind 77.0*, Rab7 wt GTP bind 77.0* and HRas wt GTP 75.0*.
Cc1cc(C(=O)CCl)c(C)n1-c1cccc(S(=O)(=O)N2CCOCC2)c1 was read as Cdc42 wt GTP 90.0, Rab2 wt GTP 93.0, Rac1 act GTP bind 90.0, Rac1 wt GTP bind 94.0, Rab7 wt GTP bind 93.0 and HRas wt GTP 94.0.
